This is one part of a sample in which hits are shown more often than they occur.
DUSP3 inh – VHR1 (DUSP3) phosphatase inhibition; P51452; 0.7% of 50,000 active; recombinant VHR phosphatase, colorimetric substrate read-out; inhibition, % at 20 µM; AID 1992; in the data active = inhibition above about 60%
Target sequence (P51452 whole entry, looked up): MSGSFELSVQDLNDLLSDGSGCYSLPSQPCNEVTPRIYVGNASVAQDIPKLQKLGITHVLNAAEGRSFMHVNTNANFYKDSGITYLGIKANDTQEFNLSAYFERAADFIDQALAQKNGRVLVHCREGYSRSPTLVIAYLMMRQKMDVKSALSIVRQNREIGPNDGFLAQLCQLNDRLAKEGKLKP
Each line names hits and unclear results; the compound was inactive in the other large screens.

O=C(CC1Sc2ccc(C(F)(F)F)cc2NC1=O)Nc1ccc(N2CCOCC2)cc1 (stereo not drawn)	none
COc1ccccc1CN1CCN(Cc2ccccn2)CC1	none
CCOc1cc(Br)cc(/C=C2/SC(=S)NC2=O)c1O	none
C=CCN1C(=O)/C(=C\c2ccc(-c3ccc(OC)cc3[N+](=O)[O-])o2)C(=O)NC1=S	none
CCN1C(=O)/C(=C\c2ccc(C(F)(F)F)cc2)SC1=S	none
Cc1cc(Br)ccc1N1C(=O)/C(=C/c2cc(C)n(C)c2C)C(=O)NC1=S	none
COC(=O)c1c(-c2ccc(Cl)cc2)csc1N	none
COc1ccc(OCCn2c(=O)c3cc4c(=O)n(CCOc5ccc(OC)cc5)c(=O)c4cc3c2=O)cc1	none
O=C1NC(=S)N(c2ccc(Br)cc2)C(=O)/C1=C/c1ccc(-c2ccccc2C(=O)O)o1	none
O=C1NC(=S)N(c2ccccc2)C(=O)/C1=C/c1ccc(Cl)cc1Cl	none
O=[N+]([O-])c1ccc(/C=N/NS(=O)(=O)c2ccccc2)cc1	none
COC(=O)C1=C(C)NC(=O)CC1c1ccc(Cl)c(Cl)c1 (stereo not drawn)	none
COc1ccc(C2C3=C(CC(c4ccccc4)CC3=O)Nc3ccccc3N2C(=O)C(C)C)cc1OC (stereo not drawn)	DUSP3 inh 99.1
Cc1cccc(C(=O)O)c1NC(=O)c1cccc(F)c1	none
O=C(O)CCCCCN1C(=O)C(=O)/C(=C(/O)c2ccc(Cl)cc2)C1c1ccc(F)cc1 (stereo not drawn)	none
CC1CN(Cc2ccccn2)CCC1=O (stereo not drawn)	DUSP3 inh 110.9
O=C1NN(c2ccc(Cl)c(Cl)c2)C(=O)/C1=C/c1cccc(Br)c1	none
COc1cccc(CN2CCN(Cc3ccccn3)CC2)c1	none
CC(=O)Nc1ccc(S(=O)(=O)Nc2cc(C)ccc2C)cc1	none
COc1ccc(/C=N\NC(=O)c2ccc(Br)cc2)cc1Cl	none
Cc1cccc(N2C(=O)NC(=O)/C(=C/c3ccc(Br)o3)C2=O)c1	none
CCN1C(=O)/C(=C/c2cccc(OC)c2OC)C(=O)NC1=S	none
Cc1cccc(NC(=O)C2CC2(c2ccccc2)c2ccccc2)c1C (stereo not drawn)	none
Cc1cccc(N2CCN(S(=O)(=O)c3ccccc3[N+](=O)[O-])CC2)c1C	none
CC1=C(C(=O)OCCCc2ccccc2)C(c2ccc(Cl)c(Cl)c2)CC(=O)N1 (stereo not drawn)	DUSP3 inh 99.6
CN1CCC(=NNC(=O)c2cc3ccccc3cc2O)CC1	DUSP3 inh 94.2
CC1S/C(=N\N=C\c2ccccc2F)NC1=O (stereo not drawn)	none
COc1ccc2c(c1)C1C=CCC1C(C(=O)O)N2 (stereo not drawn)	none
CCOc1cc(C=O)cc(Br)c1OCc1ccccc1Cl	none
O=C(Nc1c(C(=O)N2CCCCCC2)cnn1-c1ccccc1)c1ccc(Br)cc1	none
O=C(Nc1ccccc1)c1ccc(-n2cnnn2)cc1	none
C=CCOc1ccc(Cl)cc1/C=C1/C(=N)N2N=C(CCC)SC2=NC1=O	DUSP3 inh 107.9
CC(=O)c1cccc(NC(=O)c2ccc(-c3ccc(Cl)cc3Cl)o2)c1	DUSP3 inh 109.2
Cc1ccc(-n2[nH]c(C)c(C=Nc3ccccc3C(=O)O)c2=O)cc1C	none
CC1=C(C(=O)OCCc2ccccc2)C(c2ccccc2Cl)CC(=O)N1 (stereo not drawn)	none
Cc1nc(N)sc1-c1csc(Nc2ccccn2)n1	none
COC(=O)C1=C(C)N(C)C(C)=C(C(=O)OC)C1c1cc(OC)c(OC)c(OC)c1	none
Cc1ccccc1-n1c(=S)[nH]c2ccccc2c1=O	none
CN1CCN(NC(=S)Nc2ccc([N+](=O)[O-])cc2)CC1	none
COC(=O)C1=C(C)N(C)C(C)=C(C(=O)OC)C1c1cc(Br)c(OC)c(OC)c1	DUSP3 inh 116
COc1ccc(C2CC(=O)C3=C(C2)Nc2ccccc2NC3c2ccccc2Cl)cc1 (stereo not drawn)	none
O=C1NC(=S)N(c2ccccc2)C(=O)/C1=C/c1ccco1	DUSP3 inh 66.9
CCN1C(=O)/C(=C/c2ccoc2)C(=O)NC1=S	DUSP3 inh 93
COc1cc(C2CC(=O)Nc3c2cc(Br)c2ccccc32)cc(OC)c1OC (stereo not drawn)	none
COc1ccc(-c2c(C#N)c(N)n3c(nc4ccccc43)c2C#N)cc1OC	DUSP3 inh 69
O=C1NC(=S)N(c2ccccc2)C(=O)/C1=C/c1cc(Br)c(O)c(Br)c1	none
Fc1ccc(NC(=S)Nc2cccc3ccccc23)cc1	none
COc1ccc(C2CC(=O)C3=C(C2)Nc2ccccc2NC3c2coc3c(Cl)cc(Cl)cc3c2=O)cc1 (stereo not drawn)	DUSP3 inh 105.2
Clc1ccccc1CSc1nnnn1-c1ccccc1	none
COc1ccc(N2C(=O)C=CC2=O)cc1	none
CC(=O)Nc1ccc2c(c1)C1C=CCC1C(C(=O)O)N2 (stereo not drawn)	none
O=C1NC(=S)N(c2cccc(Br)c2)C(=O)/C1=C/c1ccc(Cl)cc1	none
Cc1ccc(COc2ccc3c(c2)oc(=O)c2ccccc23)cc1	none
CCOC(=O)C(C)C(O)C(=O)OCC (stereo not drawn)	none
S=C(Nc1ccc2c(c1)oc1ccccc12)Nc1cccc2ccccc12	DUSP3 inh 105.7
CCOc1cc(/C=N/n2cnnc2)cc(Cl)c1OCCOc1cc(C)ccc1C(C)C	DUSP3 inh 110.1
C=CCN1C(=O)/C(=C\c2ccc(-c3ccccc3[N+](=O)[O-])o2)C(=O)NC1=S	DUSP3 inh 87.8
Cc1ccc2nc(-c3ccc(C)c(NC(=O)COc4ccc(Cl)cc4C)c3)oc2c1	none
Cc1cc2oc(=O)cc(C)c2cc1NC(=O)COc1ccccc1C	none
CCOC(=O)C1=C(O)/C(=C/c2ccccc2)SC1=Nc1ccccc1	none
CCOc1ccccc1NC(=O)c1ccc(Cl)cc1Cl	none
Cc1ccc2oc(C(=O)Nc3ccc(Cl)cc3Cl)c(C)c2c1	none
C=CCN1C(=O)/C(=C\c2ccc(-c3ccc([N+](=O)[O-])cc3Cl)o2)C(=O)NC1=S	none
O=C(/C=C/c1ccc(-c2ccccc2[N+](=O)[O-])o1)NCc1ccccc1	none
O=C(NC(=S)Nc1ccc2oc3ccccc3c2c1)c1ccccc1	none
O=C(COc1cccc(Cl)c1)N/N=C/c1cc(Br)cc(I)c1O	none
COc1cc(/C=C2\SC(=Nc3ccc(C)c(Cl)c3)NC2=O)ccc1O	DUSP3 inh 68
COc1ccccc1CNC(=O)/C=C/c1ccc([N+](=O)[O-])cc1	none
N#Cc1c(-c2cccc(Br)c2)c(C#N)c2nc3ccccc3n2c1N	none
COc1cc(CN2CCN(C3CCN(Cc4ccccc4)CC3)CC2)cc(OC)c1OC	none
O=C(NCCN1CCOCC1)C1CC2CCC1C2 (stereo not drawn)	none
Cc1ccc(C)c(Nc2nc3ccccc3c3ccccc23)c1	none
C=CCN1C(=O)/C(=C\C=C\c2ccco2)C(=O)NC1=S	DUSP3 inh 88.2
COc1cccc(C(=O)Nc2ccc(Cc3ccncc3)cc2)c1	none
O=C1c2ccc(Oc3ccc4c(c3)C(=O)N(c3ccc(S)cc3)C4=O)cc2C(=O)N1c1ccc(S)cc1	none
O=C1C=CC(=O)N1c1ccccc1N1C(=O)C=CC1=O	DUSP3 inh 84
Cc1ccc(N2C(=O)C=CC2=O)c(Br)c1	none
O=C1NC(=S)N/C1=C\c1ccc(-c2cc([N+](=O)[O-])ccc2Br)o1	none
Clc1ccc(CSc2nnnn2-c2ccccc2)cc1	none
Cc1ccc(C)n1-c1ccc(C(=O)O)c(O)c1	DUSP3 inh 97
CN=C(Nc1ccc(I)cc1)SC1CC(=O)N(c2ccccc2F)C1=O (stereo not drawn)	none
